Measured values from the antibiotic and cytotoxicity screens of Wong et al. (2023).
Hit rate of the full screen: of about 39,000 compounds, about 3,300 (8.5%) were called active. What follows is part of a selection rich in actives, with near analogues and random picks from the rest.

What follows are molecules tested on HepG2 (assay: cytotoxicity call (relative viability < 0.9)). Details: 10 µM.
For C[C@@H]1CCCCO[C@H](CN(C)C(=O)Cc2ccccc2)[C@@H](C)CN([C@@H](C)CO)C(=O)c2cc(NC(=O)CCC(F)(F)F)ccc2O1, the cytotoxicity call was “inactive”.
For CS(=O)(=O)[O-].C[n+]1ccccc1C=NO, the cytotoxicity call was “inactive”.
For C=CCN1C(=O)[C@@]2(O[C@@H](CCn3cc([C@H](O)c4ccccc4)nn3)[C@H]([Si](C)(C)c3ccc(OC)cc3)[C@H]2C)c2cc(N3C(=O)c4cccc5cccc3c45)ccc21, the cytotoxicity call was “inactive”.
For C[C@H]1CN([C@@H](C)CO)S(=O)(=O)c2ccc(C#Cc3ccncc3)cc2O[C@H]1CN(C)C(=O)Nc1ccc2c(c1)OCO2, the cytotoxicity call was “active”.
In the case of CC(=O)C=C(O)CCC(=O)O, the cytotoxicity call was “inactive”.
COc1ccc(S(=O)(=O)Nc2cccc3c2O[C@@H](CN(C)S(=O)(=O)c2cccs2)[C@H](C)CN([C@@H](C)CO)C3=O)cc1 was tested, and the cytotoxicity call was “inactive”.
With COc1ccc(S(=O)(=O)N(C)C[C@H]2Oc3ccc(NS(=O)(=O)c4cccs4)cc3C(=O)N([C@@H](C)CO)C[C@H]2C)cc1 the cytotoxicity call was “inactive”.
For CN1C(=O)c2cc(NS(=O)(=O)c3ccc(F)cc3)ccc2OC[C@H]2O[C@@H](CC(=O)Nc3cccc4ccccc34)CC[C@@H]21, the cytotoxicity call was “inactive”.
In the case of COc1ccc(NC(=O)N(C)C[C@@H]2Oc3ncc(C#C[C@H](C)O)cc3C(=O)N([C@@H](C)CO)C[C@H]2C)cc1, the cytotoxicity call was “inactive”.
CN1CCN2c3ccccc3Cc3ccccc3C2C1.Cl (centres undefined) was tested, and the cytotoxicity call was “inactive”.
With Cc1ccc(S(=O)(=O)N(C)C[C@@H]2OCCCC[C@H](C)Oc3ccc(NC(=O)Nc4ccc(C(F)(F)F)cc4)cc3C(=O)N([C@H](C)CO)C[C@@H]2C)cc1 the cytotoxicity call was “inactive”.
Cc1noc(C)c1S(=O)(=O)Nc1ccc2c(c1)C(=O)N([C@@H](C)CO)C[C@@H](C)[C@@H](CN(C)C(=O)Nc1cccc3ccccc13)OCCCC[C@@H](C)O2 was tested, and the cytotoxicity call was “active”.
Cc1ccc(S(=O)(=O)Nc2ccc3c(c2)C(=O)N([C@H](C)CO)C[C@H](C)[C@H](CN(C)Cc2ccc(-c4ccccc4)cc2)O3)cc1 was tested, and the cytotoxicity call was “active”.
With C[n+]1c2cc(N)ccc2cc2ccc(N)cc21.[Cl-] the cytotoxicity call was “active”.
For CO[C@H]1CN(C)C(=O)c2cc(NS(C)(=O)=O)ccc2OC[C@@H](C)N(C(=O)C2CCOCC2)C[C@H]1C, the cytotoxicity call was “inactive”.
Cc1ccc(S(=O)(=O)Nc2ccc3c(c2)C(=O)N([C@@H](C)CO)C[C@H](C)[C@H](CN(C)Cc2ccc(C(F)(F)F)cc2)OCCCC[C@@H](C)O3)cc1 was tested, and the cytotoxicity call was “inactive”.
For Cc1noc(C)c1NC(=O)N(C)C[C@@H]1OCCCC[C@H](C)Oc2ccc(NS(=O)(=O)c3cccs3)cc2C(=O)N([C@@H](C)CO)C[C@H]1C, the cytotoxicity call was “inactive”.
C[C@H](CO)N1C[C@H](C)[C@@H](CN(C)Cc2ccc(Cl)c(Cl)c2)Oc2c(NC(=O)Nc3ccc(F)cc3)cccc2C1=O was tested, and the cytotoxicity call was “inactive”.
For O=C(C[C@@H]1C[C@H]2c3cc(NC(=O)Nc4ccc(C(F)(F)F)cc4)ccc3O[C@H]2[C@@H](CO)O1)NC1CCCCC1, the cytotoxicity call was “inactive”.
For CN(C)C1CN(S(=O)(=O)CCC2CC2)C1, the cytotoxicity call was “inactive”.
In the case of CCCC(C(=O)OCCN(CC)CC)(c1ccccc1)c1ccccc1.Cl, the cytotoxicity call was “active”.
For C[C@@H]1CCCCO[C@@H](CN(C)Cc2ccc(Cl)c(Cl)c2)[C@H](C)CN([C@@H](C)CO)C(=O)c2cc(NC(=O)Cc3ccccc3)ccc2O1, the cytotoxicity call was “active”.
C[C@H](CO)N1C[C@H](C)[C@H](CN(C)S(=O)(=O)c2ccccc2)OCCCC[C@H](C)Oc2ccc(NC(=O)Nc3ccc(F)cc3)cc2C1=O was tested, and the cytotoxicity call was “inactive”.
CC(C)C[C@@H](N)C(=O)N[C@H]1C(=O)N[C@@H](CC(N)=O)C(=O)N[C@H]2C(=O)N[C@H]3C(=O)N[C@H](C(=O)N[C@H](C(=O)O)c4cc(O)cc(O)c4-c4cc3ccc4O)[C@H](O)c3ccc(c(Cl)c3)Oc3cc2cc(c3O[C@@H]2O[C@H](CO)[C@@H](O)[C@H](O)[C@H]2O[C@H]2C[C@](C)(N)[C@H](O)[C@H](C)O2)Oc2ccc(cc2Cl)[C@H]1O was tested, and the cytotoxicity call was “inactive”.
For CC(C)N1CC[C@H](CN(C)Cc2ccc(Oc3ccccc3)cc2)Oc2c(NC(=O)c3ccncc3)cccc2C1=O, the cytotoxicity call was “inactive”.
In the case of C[C@H]1CN([C@@H](C)CO)C(=O)c2cc(NS(C)(=O)=O)ccc2O[C@H]1CN(C)C(=O)Nc1ccc(F)cc1, the cytotoxicity call was “inactive”.
For C[C@@H]1CN([C@@H](C)CO)C(=O)c2cc(NC(=O)Nc3cccc4ccccc34)ccc2O[C@H]1CN(C)Cc1ccc2c(c1)OCO2, the cytotoxicity call was “inactive”.
In the case of COC(=O)c1cc(S(=O)(=O)N2CCOCC2)cn1C, the cytotoxicity call was “inactive”.
With C[C@H]1CCCCO[C@H](CN(C)S(=O)(=O)c2ccc(F)cc2)[C@@H](C)CN([C@@H](C)CO)C(=O)c2cc(NC(=O)Nc3ccc(F)cc3)ccc2O1 the cytotoxicity call was “inactive”.
C[C@H](CO)N1C[C@H](C)[C@H](CN(C)Cc2ccc(Oc3ccccc3)cc2)Oc2c(NC(=O)Nc3cccc4ccccc34)cccc2C1=O was tested, and the cytotoxicity call was “inactive”.
In the case of O=C(C[C@@H]1C[C@@H]2c3cc(NC(=O)Nc4ccc(C(F)(F)F)cc4)ccc3O[C@@H]2[C@H](CO)O1)NCCc1ccccc1, the cytotoxicity call was “inactive”.
With COc1ccc(NC(=O)Nc2ccc3c(c2)C(=O)N([C@@H](C)CO)C[C@H](C)[C@@H](CN(C)C(=O)C2CCCCC2)OCCCC[C@@H](C)O3)cc1 the cytotoxicity call was “inactive”.
